The text below walks through data of PubChem BioAssay (NCI).

Common to all, as to experiment: NCI-60 one-dose screen, 48 h (100 = growth as untreated, 0 = no growth, -100 = all killed)
Holding throughout (conditions): 10 µM unless noted

In experiment [1] the test system is NCI-H23 lung.
Experiment [2] relates to NCI-H226 lung.
For experiment [3], the system named is NCI-H322M lung.
For experiment [4], the system named is HOP-62 NSCLC.
Experiment [5] has as its system NCI-H460 lung.
Experiment [6] relates to NCI-H522 lung.
The test system of experiment [7] is A549/ATCC NSCLC.
The subject of experiment [8] is 786-0 renal.
The subject of experiment [9] is COLO 205 colon.
Experiment [10] has as its system HOP-92 NSCLC.

Compounds without any hit were thinned out: in the full panel of roughly 83,000, 20% have a hit.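 Cells were grown in 96-well plates and exposed to the test compound at a single concentration for 48 hours; results are reported as percent growth, with values below 10 considered active.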 A number with no mark means an inactive call. Active and inactive are the calls of the source.

For `COc1cc2nc3sc(C(=O)Nc4ccc(C(=O)OC(C)C)cc4)c(C(=O)Nc4ccc(Cl)cc4C)n3c(=O)c2cc1OC`, the growth is 72.1% in [1]; 103% in experiment [2]; 68.5% in experiment [3]; 67.2% in [4]; 22.7% in [5]; 98.7% in [6]. For the same compound, the growth in [7] is 52%; in experiment [8], 53.6%; in experiment [9], 45.8%.

Regarding `COc1ccc(Cn2cc(C(=O)N=Nc3c(O)[nH]c4c(C)cccc34)nn2)cc1`, the growth in experiment [1] was 89.1%; in experiment [2] it was 75.1%; in [3], 89.6%; in [4], 106%; in experiment [5], 73.1%; in experiment [10] it was 51.3%. Also, the growth was 77.5% in experiment [6], 43.5% in experiment [8] and 108% in experiment [9].

With `C=C(CNCCO)[C@@H]1CC[C@]2(CO)CC[C@]3(C)[C@H](CC[C@@H]4[C@@]5(C)CCC(N)C(C)(C)[C@@H]5CC[C@]43C)[C@@H]12` (some centres not stated), the growth in experiment [1] was 83.7%; in experiment [2], 88%; in experiment [3], 80.2%; in experiment [4], 71.4%; in experiment [5], -26.8% (active); in experiment [10] it was 54.5%. For the same compound, the growth in [6] is 0.745% (active); in experiment [8], 11%; in [9], -74.7% (active).

As for `C=C(CNCCc1ccc(O)cc1)[C@@H]1CC[C@]2(CO)CC[C@]3(C)[C@H](CC[C@@H]4[C@@]5(C)CCC(=O)C(C)(C)[C@@H]5CC[C@]43C)[C@@H]12`, the growth is 65.7% in experiment [1]; 93.1% in [2]; 63.2% in experiment [3]; 84.4% in experiment [4]; -48.8% (active) in [5]; 29.2% in [6]. Moreover, the figures for the growth in experiment [7], in [8] and in [9] were 26.7%, 44.7% and -55.6% (active), respectively.

Consider `CS(=O)(=O)Nc1cc(-c2ccc3ncc(C#N)c(Nc4ccc(F)c(Cl)c4)c3c2)cnc1Cl`, for which the growth is -11.7% (active) in experiment [1]; -0.649% (active) in experiment [2]; 5.43% (active) in experiment [3]; 1.41% (active) in [4]; 6.16% (active) in experiment [5]; -18.1% (active) in experiment [6]. Further, the growth was 5.08% (active) in experiment [7], 6.73% (active) in experiment [8] and -53.5% (active) in experiment [9].

Take `Cc1ccc(-c2nc(-c3cn(C)c4ncccc34)cs2)cc1`: the growth was -7.81% [100 µM] (active) in experiment [1]; -35.3% [100 µM] (active) in experiment [2]; -32% [100 µM] (active) in experiment [3]; -63.3% [100 µM] (active) in experiment [4]; -48.5% [100 µM] (active) in experiment [5]; -47.2% [100 µM] (active) in experiment [10]. The growth is 6.25% [100 µM] (active) in experiment [6], -52.8% [100 µM] (active) in experiment [8] and -60.5% [100 µM] (active) in experiment [9].

As for `CC(=O)O[C@H]1C[C@@H]2C(C)(C)C(=O)CC[C@@]2(C)c2ccc(C(C)C)cc21`, the growth was 102% in experiment [1]; 101% in [2]; 109% in [3]; 109% in experiment [4]; 107% in experiment [5]; 96.5% in experiment [10]. The results for the growth in [6], in experiment [8] and in [9] were 98.3%, 93.9% and 115%, respectively.

With `COc1ccc(C2CC(c3cc(OC)c(OC)c(OC)c3)=NO2)cc1OCCCCOc1cc2c(cc1OC)C(=O)N1CCC[C@H]1C=N2` (some centres not stated), the growth in [1] is -16% (active); in experiment [2], -0.71% (active); in experiment [3] it was 17.4%; in [4], 22.8%; in experiment [5], -14.8% (active); in experiment [6], -32.5% (active). Also, the growth is 20% in experiment [7], -35.3% (active) in experiment [8] and -32.9% (active) in experiment [9].

`Oc1c(CN2CCCC2)cc(CSCc2ccccc2)c2cccnc12`: the growth in experiment [1] is 11.8%; in experiment [2] it was -4.43% (active); in experiment [3], -0.478% (active); in [4], 4.78% (active); in [5] it was 2.01% (active); in experiment [6], 12.9%. Moreover, the growth was 9.29% (active) in [7], 6.65% (active) in experiment [8] and 51% in [9].

In the case of `CCOC(=O)C(=Cc1ccc(-c2ccccc2)cc1)C(=O)OCC`, the growth in experiment [1] is 38.6%; in [2], 46.5%; in experiment [3], 78.4%; in experiment [4], 73.7%; in experiment [5], 78%; in experiment [6] it was 26%. The growth in experiment [7] is 49.6%; in [8], 43.1%; in experiment [9] it was 55.6%.

Consider `Cc1ccc2c(-c3nnc(N)s3)cc(=O)oc2c1C`, for which the growth is 95.5% in experiment [1]; 97.5% in experiment [2]; 98.5% in [3]; 101% in experiment [4]; 102% in experiment [5]; 102% in [6]. Also, the values for the growth in [7], in [8] and in experiment [9] were 104%, 92.4% and 119%, respectively.

`N#Cc1c(Nc2ccc(N3CCOCC3)cc2)nc(SCC(=O)c2ccc(Br)cc2)nc1-c1ccccc1`: the growth in [1] is 98%; in [2], 108%; in [3] it was 97.7%; in [4] it was 92.6%; in experiment [5], 114%; in experiment [10], 99.7%. For the same compound, the results for the growth in experiment [6], in [8] and in [9] were 96.2%, 101% and 107%, respectively.

For the compound `CC(C)(C)n1cc(-c2ccnc(NCCCNS(=O)(=O)c3ccc(C(F)(F)F)cc3)c2)c(-c2cccc(F)c2)n1`, the growth in experiment [1] was 82%; in experiment [2] it was 91.1%; in experiment [3], 103%; in experiment [4], 92.7%; in experiment [5] it was 76.7%; in experiment [10], 90.1%. In addition, the growth was 73.7% in experiment [6], 88.3% in experiment [8] and 76.9% in experiment [9].
